Screening results (PubChem BioAssay)
Most compounds without a hit are left out; they make up all but 4.6% or so of the library.
VACV mCherry inh: inhibitors of vaccinia virus infection (mCherry reporter signal) | Vaccinia virus mCherry reporter infection, fluorescence | AID 720579 | hit rate 0.63% among 310,000 | Potency, µM (titrated, usually from 36.5 µM), without a hit: at the highest dose activity change, negative = inhibition, actives largely listed as inhibitors; calls by dose curve; tested in A549 cells; also: nearly all actives have a fitted effect of over 35% in size
VACV Venus inh: inhibitors of vaccinia virus (Venus reporter) | Vaccinia virus Venus reporter expression, fluorescence | Potency, µM (titrated, usually from 36.5 µM), without a hit: at the highest dose activity change, negative = inhibition, most hits filed as inhibitors | hit rate 0.46% among 330,000 | AID 720580; calls by dose curve; tested in A549 cells; also: nearly all actives have a fitted effect of over 30% in size
Marburg entry inh: inhibitors of Marburg virus binding or cell entry. Potency, µM (series often up to 37.8 µM), without a hit: top-dose activity change, negative = inhibition, hits mostly inhibitors. Marburg virus pseudotyped entry inhibition, cell reporter. AID 540276. hit rate 1.8% among 300,000; calls by dose curve; tested in HEK293 cells
HCV inhibitor: inhibitors of hepatitis C virus infection. Huh7.5.1 HCVcc-Cre infection, luciferase reporter, 44 h. hit rate 3.4% among 340,000. Potency, µM (series often up to 41.8 µM), without a hit: top-dose activity change, negative = inhibition, hits mostly inhibitors; active = well fitted inhibition curve with a large enough effect; inconclusive = small, poorly fitted or top-dose-only effect, or another doubt; inactive = no such curve, though single readings can be large or run the other way
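Infectious HCV cell culture screen: compound-treated cells (1,000/well, pre-plated 4 h) are infected with HCVcc-Cre at roughly 0.5 moi and grown 44 h. Infection is quantified by luciferase signal after 15 min substrate incubation at room temperature.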
LASV entry inh: Lassa virus entry inhibition; Lassa virus pseudotype entry inhibition, cell reporter; Potency, µM (highest dose often 37.9 µM), for inactives: at the top dose activity change, negative = inhibition, hits mostly inhibitors; hit rate 1.2% among 300,000; AID 540256; calls by dose curve; tested in HEK293 cells; also: nearly all actives have a fitted effect of over 50% in size
Numbers without * were called inactive; i = inactive; ? = inconclusive; nt = not tested or not shown; [ ] = dose if it differs, or a comment. % is scaled to controls: 0 for no effect and ±100 for the full control effect; potency is read from the fitted curve at half-maximal effect.

SMILES	VACV mCherry inh	VACV Venus inh	Marburg entry inh	HCV inhibitor	LASV entry inh
COc1ccccc1N(CC(=O)N1CCCCCC1)S(=O)(=O)c1ccc(C)cc1	-11.3%	-11.3%	?	-18.9%	-20.9%
COc1ccccc1-c1cc(NC=O)c2ncc(-c3cccc(C(C)=O)c3)n2c1	7.94µM*	?	nt	nt	nt
COc1ccc(C(C(=O)NC2CCCCC2)N(C(=O)CCl)c2cccc(Cl)c2)cc1 (centres undefined)	?	?	?	1.58µM*	3.55µM*
COCCNC(=O)C(c1ccc(F)cc1)N(C(=O)CCC(=O)Nc1nccs1)c1ccc(C)cc1 (centres undefined)	i	-23.2%	?	8.8%	?
CCOC(=O)c1cc(C#N)c(N2CCN(C(=O)c3ccccc3)CC2)nc1C(F)(F)F	-13.6%	-11.2%	?	-12.0%	11.2µM*
COC(=O)c1ccc(COc2ccccc2/C=C(\C#N)C(=O)Nc2c(C)cccc2C)cc1	-10.1%	-27.4%	11.2µM*	?	?
CCN1CCN(c2cc(C)c3cc(NC(=O)/C=C/c4cccc(OC)c4OC)ccc3n2)CC1	?	?	7.08µM*	nt	?
OC(CNC1CCCCC1)COCCOc1ccc(Br)cc1 (centres undefined)	-7.0%	-26.1%	?	7.94µM*	-26.1%
CN(C(=O)c1cccc(NC(=O)Cc2ccc(NC(=O)C3CCCN(C(=O)CCc4ccccc4)C3)cc2)c1)C1CCCC1 (centres undefined)	15.8µM*	?	nt	?	nt
CCOc1ccccc1CNC(=O)Cn1c(=O)c2cccn2c2ccc(F)cc21	-26.2%	?	nt	nt	0.4%[46.1 µM]
CCc1ccc(Nc2n[n+](-c3ccccc3)c(-c3c(Cl)cccc3Cl)s2)cc1	?	8.91µM*	nt	5.62µM*	nt
CN(C)c1ccc(C=O)cc1[N+](=O)[O-]	-13.7%	-14.2%	nt	nt	nt
CCOC(=O)C1(CCOc2ccccc2)CCN(Cc2cc(OC)c(O)c(OC)c2)CC1	nt	nt	nt	-24.0%	nt
Cc1ccc(OCc2cc(C(=O)N(C)Cc3cnc4ccccn34)no2)cc1C	-3.8%[7.34 µM]	-10.0%[7.34 µM]	nt	11.2µM*	nt
CC(C)c1oc(=O)cc2c1[C@@H](O)[C@H]1OC(=O)[C@@]3(C)C[C@@H](O)[C@@H](O)[C@@]2(C)C13 (some centres undefined)	?	2µM*	3.26µM*	?	6.51µM*
Cc1cccc(C)c1Nc1nc2ccccc2o1	?	-9.0%	nt	-26.4%	nt
CC1CC(C)CN(C(=O)COC(=O)c2cc([N+](=O)[O-])ccc2N2CCOCC2)C1 (centres undefined)	-17.3%	-3.1%	?	?	-13.7%[46.1 µM]
Cc1cc(NC(=O)CCSc2nc(-c3ccco3)cc(C(F)(F)F)n2)no1	i	-15.4%	3.6%	?	-11.3%
CCCCCOc1ccc2oc(=O)c3c(c2c1)CCCN3C(=O)CN1CCCC(C(=O)OCC)C1 (centres undefined)	?	?	?	?	9.2µM*
CCOCc1cc(CN2CCN(c3ccccc3OC)CC2)c(O)c2ncccc12	12.6µM*	-28.0%	?	nt	?
CCc1cccc(C)c1NC(=O)C1CCN(S(=O)(=O)Cc2ccccc2)CC1	-0.4%	-4.2%	-25.6%[46.1 µM]	nt	9.6%[46.1 µM]
O=C(Nc1ccc(N2CCN(C(=O)c3ccc(Cl)cc3)CC2)cc1)c1ccc([N+](=O)[O-])o1	-20.9%	?	?	10µM*	-28.8%[46.1 µM]
O=C(CSc1ncnc2c1cnn2-c1ccccc1)NC1CCS(=O)(=O)C1 (centres undefined)	-10.4%	-12.9%	-24.0%	?	-25.7%
Cn1c(Sc2ccc(Cl)cc2)c(C=O)c2ccccc21	nt	-13.6%	-28.1%	10µM*	-22.7%
CCN(CC)c1ccc(Nc2nc(N3CCOCC3)c3ccccc3n2)cc1	nt	nt	?	4.47µM*	18.3µM*
SMILES	VACV mCherry inh	VACV Venus inh	Marburg entry inh	HCV inhibitor	LASV entry inh
CC(=O)Nc1cccc(-c2cnc(N)c(C(=O)c3cccnc3)n2)c1	12.6µM*	10µM*	nt	11.2µM*	nt
Cc1c(Cl)cccc1NC(=O)N1CCC(CN2CCOCC2)CC1	i	-9.1%	nt	nt	27.7%[46.1 µM]
COc1cc(-c2cc(C(=O)Nc3ccc(S(N)(=O)=O)cc3)c3ccccc3n2)cc(OC)c1OC	1.1%	9.8%	-39.8%[46.1 µM]	?	?
N#C/C(=C\Nc1ccc2cn[nH]c2c1)c1nc(-c2ccc(Cl)cc2)cs1	4.1%	4.7%	?	?	-2.0%
O=C(c1ccc(Cl)cc1)C1CCCN(Cc2cccn2-c2cccnc2)C1 (centres undefined)	-10.2%	-8.6%	-39.0%[46.1 µM]	-28.4%	0.2%
CCOC(=O)c1sc(Nc2nc3c(OC)cccc3s2)cc1C	-26.4%	-29.8%	?	10µM*	?
O=C(CCc1ccccc1)N/N=C/c1cc(Br)ccc1O	12.6µM*	?	22.4µM*	11.2µM*	?
COC(=O)C(Cc1c[nH]c2ccccc12)NC(=O)c1cc(-c2ccc(OC)c(OC)c2)oc1C (centres undefined)	-24.5%	-16.7%	?	10µM*	10µM*
O=C(CCNS(=O)(=O)c1ccc(Br)cc1)NC1CCN(Cc2ccccc2)CC1	-9.7%	-26.2%	-10.0%	?	1.5%
C[C@H](NC(=O)c1nc[nH]c1C(=O)N[C@@H](Cc1ccccc1)C(=O)OC(C)(C)C)C(=O)OC(C)(C)C	?	?	nt	11.2µM*	nt
COC1CC2C=C(C)C=CC=CC(=O)NC(c3ccccc3)CC=CCCC(O)CC(=O)C2=C1O (centres undefined)	7.08µM*	2.82µM*	nt	nt	nt
Cc1cc2nc3ccc(=[N+](C)C)cc-3sc2cc1N	nt	nt	nt	3.16µM*	nt
Cc1cccc(C)c1OCC(=O)Nc1c(C)nn(C)c1C	nt	nt	nt	11.3%	nt
CCCOc1ccc(C(F)(F)F)cc1NC(=O)c1cc(C)on1	nt	nt	nt	-9.7%	nt
COc1ccc(Nc2nc(N3CCCC3)c3ccccc3n2)cc1	8.91µM*	10µM*	1.58µM*	10µM*	?
COc1ccc(-c2nc3ccccc3s2)cc1O	-21.2%	-16.2%	7.08µM*	?	7.08µM*
CC[C@@H](C)CCCCC(=O)N[C@@H](CCNCS(=O)(=O)O)C(=O)N[C@H](C(=O)N[C@@H](CCNCS(=O)(=O)O)C(=O)N[C@H]1CCNC(=O)[C@H]([C@@H](C)O)NC(=O)[C@H](CCNCS(=O)(=O)O)NC(=O)[C@H](CCNCS(=O)(=O)O)NC(=O)[C@H](CC(C)C)NC(=O)[C@@H](CC(C)C)NC(=O)[C@H](CCNCS(=O)(=O)O)NC1=O)[C@@H](C)O	-15.5%	-10.4%	nt	nt	nt
CC(C)C[C@@H](CO)NS(=O)(=O)c1c(F)cccc1F	-10.9%	-5.6%	?	3.55µM*	nt
Cc1ccc(-c2cc(NC(=O)COc3c(C)cc(C)cc3C)on2)cc1	-12.6%	-11.9%	22.5%[46.1 µM]	nt	24.6%[46.1 µM]
CCOc1ccc2oc(C(=O)NCc3ccccc3CN3CCCC3)c(C)c2c1	nt	nt	nt	15.8µM*	nt
O=C(O)c1cc(N2C(=O)C=CC2=O)cc(N2C(=O)C=CC2=O)c1	-19.2%	-18.9%	10µM*	10.1%	-20.4%
OC1(c2ccc(Cl)cc2)CN(c2ccccc2)C2=[N+]1CCS2 (centres undefined)	-16.3%	-13.4%	?	12.6µM*	-21.2%
COc1ccc(NC(=O)CCc2nc3c(C)nn(-c4ccc(C)cc4)c3n(C)c2=O)c(OC)c1	-4.6%	-7.2%	nt	nt	2.1%[46.1 µM]
Cc1c2c(n3c(nc4ccccc43)c1C#N)N(CCN(C)C)CC2	i	0.0%	?	11.2µM*	0.1%[46.1 µM]
COc1cccc(/C(O)=C2\C(=O)C(=O)N(CCN(C)C)[C@@H]2c2ccc(Br)cc2)c1	nt	nt	0.3%[46.1 µM]	nt	nt
O=c1cc(-c2ccccc2Cl)oc2cc(O)cc(O)c12	-4.4%	-5.5%	?	-1.6%[8.37 µM]	?
CC(=O)c1ccc(N2CCN(S(=O)(=O)c3cc(-c4cc(C)no4)ccc3C(C)C)CC2)cc1	nt	nt	nt	-25.4%	nt
COc1cccc(-n2c(SC)nnc2C2CCN(CCC(C)c3ccc(C)o3)CC2)c1 (centres undefined)	-16.5%	-5.0%	nt	nt	nt
CC(Oc1cccc(Cl)c1)C(=O)Nc1ccc(S(=O)(=O)N(C)C2CCN(C)CC2)cc1 (centres undefined)	11.2µM*	?	?	?	1.7%
